# Measured values taken from the supplement of paper PMC6805474.
# Legend:
# [1] = system: Schistosoma mansoni schistosomula (LE); test: XTT viability relative to DMSO control; higher = more viable (less active); settings: 72 h; 10 µM
# Method: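 XTT/PMS was then added for a further 24 h (72 h total) and A450 was read. % viability = (sample - heat-killed control)/(DMSO control - heat-killed control) x 100, from duplicate wells in two independent experiments.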
# [2] = system: Schistosoma mansoni schistosomula (NMRI); test: phenotypic severity score (0-4); higher = more antischistosomal effect, active = 2 or more; settings: 10 µM
# [3] = system: Schistosoma mansoni schistosomula (Liberian); test: drug effect (1 - score/DMSO control score) (fraction); higher = more antischistosomal effect, active = 0.5 or more; extreme values may be limits of the assay; settings: 10 µM
# How it was run: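 Schistosomula of the Liberian strain of Schistosoma mansoni were mechanically transformed from cercariae, pre-incubated for at least 12 h, and placed at 50 per well in flat-bottom 96-well plates with Medium 199 containing 5% FCS. Compounds were tested in duplicate at 10 µM at 37 °C and 5% CO2, alongside wells holding 0.1% DMSO. Parasites were scored visually at 10× after 24, 48 and 72 h on a quarter-point scale running from 3 (normal) to 0 (dead). Drug effect came from the mean test-well score relative to the mean DMSO-well score, with negative values set to zero and plates accepted only when the DMSO wells averaged at least 2.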
# 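For phenotypic severity score (0-4) in this document: visual microscopic scoring of shape, motility and density changes versus 0.5% DMSO solvent controls, one point per descriptor, degeneracy or death scored 4, mean of duplicate wells.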
Compound,XTT viability [1],phenotypic severity score ([2]; 24 h),phenotypic severity score ([2]; 48 h),phenotypic severity score ([2]; 72 h),drug effect ([3]; 24 h),drug effect ([3]; 48 h),drug effect ([3]; 72 h)
COC(=O)Nc1nc2cc(C(=O)c3ccccc3)ccc2[nH]1,71.1%,0 (inactive),0 (inactive),0 (inactive),0.15 (inactive),0.189 (inactive),0.278 (inactive)
Cc1ccc2[nH]c3c(NCCN(C)C)ncnc3c2c1,–,1 (inactive),0 (inactive),1 (inactive),0.25 (inactive),0.222 (inactive),0.333 (inactive)
CN1CCC(c2cc(-c3ccncc3)c(-c3ccc(F)cc3)[nH]2)CC1,94.6%,0 (inactive),0 (inactive),0 (inactive),< 0 (inactive),0.0556 (inactive),0.111 (inactive)
CCCCS(=O)(=O)Nc1ccc2cnn(C)c2c1,141%,0 (inactive),0 (inactive),0 (inactive),0.0811 (inactive),0.111 (inactive),0.0625 (inactive)
COC(=O)c1cccc2oc(-c3cccc(OC)c3NC(=O)c3cc(-c4ccccc4)on3)nc12,88.1%,0 (inactive),0 (inactive),0 (inactive),0.351 (inactive),0.333 (inactive),0.312 (inactive)
Cc1ccc(C(=O)Nc2ccc(S(=O)(=O)O)c3cc(S(=O)(=O)O)cc(S(=O)(=O)O)c23)cc1NC(=O)c1cccc(NC(=O)Nc2cccc(C(=O)Nc3cc(C(=O)Nc4ccc(S(=O)(=O)O)c5cc(S(=O)(=O)O)cc(S(=O)(=O)O)c45)ccc3C)c2)c1,94.8%,0 (inactive),0 (inactive),0 (inactive),0.15 (inactive),0.297 (inactive),0.389 (inactive)
CC(=O)NCC1CN(c2ccc(-c3ccc(CNCc4cn[nH]n4)cc3)c(F)c2)C(=O)O1 (stereo not drawn),108%,0 (inactive),0 (inactive),0 (inactive),0.05 (inactive),0.0556 (inactive),< 0 (inactive)
CN1CCN(c2nccc3[nH]c(-c4cccc(F)c4)cc23)CC1,66.3%,0 (inactive),2 (active),4 (active),0.0909 (inactive),0.1 (inactive),0.158 (inactive)
Cc1cc(NC(=O)c2ccc(Oc3ccc(Cl)cc3O)o2)no1,99.6%,0 (inactive),0 (inactive),0 (inactive),0.1 (inactive),< 0 (inactive),0.111 (inactive)
Cc1ccccc1CN1CCC(O)(c2ccc(Cl)c(C(F)(F)F)c2)CC1,–,2 (active),0 (inactive),1 (inactive),0.1 (inactive),0.0556 (inactive),0.188 (inactive)
CCc1ccccc1-n1c(C)cn2c3c(=O)n(C(C(=O)OC)C(C)C)c(=O)n(C)c3nc12 (stereo not drawn),108%,1 (inactive),0 (inactive),0 (inactive),0.15 (inactive),0.405 (inactive),0.636 (active)
COc1ccc(N(CCc2cccc(C)n2)C(=O)C2CCCCC2)cc1,88.7%,0 (inactive),2 (active),1 (inactive),0.15 (inactive),0.2 (inactive),0.111 (inactive)
CCCS(=O)(=O)N1CCC(CO)(Cc2ccccc2C(F)(F)F)CC1,–,2 (active),4 (active),4 (active),0.243 (inactive),0.278 (inactive),0.75 (active)
O=C(C1CCN(c2nnc(-n3cccc3)s2)CC1)N1CCC(Cc2ccccc2)CC1,103%,1 (inactive),1 (inactive),0 (inactive),0.0526 (inactive),0.111 (inactive),< 0 (inactive)
CCCCOC(=O)Nc1cc2nc(C3CCCCC3)[nH]c2cc1N1CCCC1,132%,3 (active),4 (active),4 (active),0.15 (inactive),0.389 (inactive),0.562 (active)
CC(C)(C)c1ccc(N[C@@H]2CCCC[C@H]2NC(=O)c2ccco2)cc1,–,0 (inactive),0 (inactive),0 (inactive),< 0 (inactive),< 0 (inactive),0.111 (inactive)
Cc1cc(Cl)ccc1NC(=O)CCc1ccc(S(=O)(=O)NCC(C)C)cc1,–,0 (inactive),0 (inactive),0 (inactive),0.2 (inactive),0.278 (inactive),0.375 (inactive)
CC(C)(C)OC(=O)N1CCC(Cn2nc(-c3cnc4ccccc4c3)c3c(N)ncnc32)CC1,125%,1 (inactive),4 (active),4 (active),0.405 (inactive),0.444 (inactive),0.688 (active)
Cc1cnc(N2CCN[C@@H](Cc3ccccc3)C2)nc1Oc1ccc(-n2ccnc2)cc1,17.8%,4 (active),4 (active),4 (active),0.3 (inactive),0.556 (active),1 (active)
COc1ccc(N(CCc2cccc(C)n2)C(C)=O)cc1,114%,1 (inactive),1 (inactive),0 (inactive),0.15 (inactive),0.135 (inactive),0.0909 (inactive)
CCC(C)NC(=O)c1ccc(NC(=O)C2(c3ccccc3)CCCC2)cc1 (stereo not drawn),90.6%,0 (inactive),0 (inactive),0 (inactive),0.05 (inactive),0.027 (inactive),0.0303 (inactive)

Compound,XTT viability [1],phenotypic severity score ([2]; 24 h),phenotypic severity score ([2]; 48 h),phenotypic severity score ([2]; 72 h),drug effect ([3]; 24 h),drug effect ([3]; 48 h),drug effect ([3]; 72 h)
Cc1nn(C(=O)Nc2cccc(C(F)(F)F)c2)c(C)c1Sc1ncccn1,137%,0 (inactive),0 (inactive),0 (inactive),0.15 (inactive),0.167 (inactive),0.312 (inactive)
COc1ccc(OC(C)C(=O)Nc2ccc(Cl)cc2C)cc1 (stereo not drawn),97.2%,0 (inactive),0 (inactive),0 (inactive),0.182 (inactive),0.35 (inactive),0.345 (inactive)
Nc1cccnc1Nc1ccc(Cl)cc1,157%,0 (inactive),0 (inactive),0 (inactive),0.15 (inactive),0.278 (inactive),0.375 (inactive)
O=C(C1CCCCC1)N1CC(=O)N2CCc3ccccc3C2C1 (stereo not drawn),97.3%,4 (active),4 (active),4 (active),0.3 (inactive),0.351 (inactive),0.556 (active)
C[C@H](C(N)=O)N1CCCC[C@H]1c1ccc(OCc2cccc(F)c2)cc1,118%,0 (inactive),0 (inactive),0 (inactive),0.05 (inactive),0.0811 (inactive),0.212 (inactive)
CC(=O)NCC1CN(c2ccc(-c3ccc(CO)cc3)c(F)c2)C(=O)O1 (stereo not drawn),–,0 (inactive),1 (inactive),0 (inactive),0.1 (inactive),0.111 (inactive),0.0625 (inactive)
CCc1ccc(S(=O)(=O)Nc2cc(CN3CCN(CCC(C)C)CC3)ccc2C)cc1,85.8%,1 (inactive),2 (active),4 (active),0.25 (inactive),0.444 (inactive),0.5 (active)
COc1ccc2nccc(NC(=O)C3CCN(CCc4ccc(Cl)cc4)CC3)c2n1,77.2%,0 (inactive),0 (inactive),0 (inactive),0.05 (inactive),0.0556 (inactive),0.111 (inactive)
O=C(NCc1ccoc1)N1CCN(Cc2ccc3c(c2)OCO3)CC1,76.2%,0 (inactive),0 (inactive),0 (inactive),0.136 (inactive),0.2 (inactive),0.182 (inactive)
N#CCN(CCCCN1CCN(c2ccc(F)cc2)CC1)C(=O)OCc1ccccc1,118%,0 (inactive),0 (inactive),0 (inactive),0.0811 (inactive),0.111 (inactive),0.125 (inactive)
CC(=O)Nc1ccc(NC(=O)c2cc(-c3cc(Cl)ccc3O)[nH]n2)cc1,94.2%,0 (inactive),0 (inactive),0 (inactive),0.227 (inactive),0.15 (inactive),0.127 (inactive)
COc1cc2ncnc(NC3CCN(Cc4ccccc4)CC3)c2cc1OC,86.5%,0 (inactive),0 (inactive),0 (inactive),0.1 (inactive),0.135 (inactive),0.0556 (inactive)
COC(=O)c1c(NC(=O)c2cc3ccccc3oc2=O)sc2c1CCN(Cc1ccccc1)C2,76.3%,0 (inactive),3 (active),2 (active),0.4 (inactive),0.222 (inactive),0.556 (active)
COc1ccc(CCN2CCC(NCc3cccc(N(C)C)c3)CC2)cc1,98.6%,0 (inactive),0 (inactive),0 (inactive),< 0 (inactive),0.027 (inactive),0.0303 (inactive)
CCN(CC)S(=O)(=O)c1ccc(C(=O)Nc2cc(C)nn2-c2nc(C)c(C)c(=O)[nH]2)cc1,80.6%,0 (inactive),0 (inactive),0 (inactive),0.1 (inactive),< 0 (inactive),< 0 (inactive)
NS(=O)(=O)c1cncc(-c2ccc3nccc(-c4cn[nH]c4)c3n2)c1,98.4%,0 (inactive),0 (inactive),0 (inactive),0.135 (inactive),0.111 (inactive),0.312 (inactive)
FC(F)(F)c1cccc(-c2nc3c(NCc4ccncc4)nccc3[nH]2)c1,90.7%,0 (inactive),0 (inactive),0 (inactive),0.15 (inactive),0.0811 (inactive),0.152 (inactive)
Cc1ccc2[nH]c(C3CCCNC3)c(-c3ccncc3)c2c1 (stereo not drawn),75.2%,0 (inactive),0 (inactive),0 (inactive),< 0 (inactive),< 0 (inactive),0.111 (inactive)
Cc1[nH]c2cc(F)cc(F)c2c(=O)c1-c1ccc(Oc2ccc(OC(F)(F)F)cc2)cc1,74.6%,2 (active),4 (active),4 (active),0.45 (inactive),0.778 (active),0.75 (active)
CC(C)(C(=O)Nc1ccc(F)cc1)n1cc(-c2ccccc2F)cn1,128%,0 (inactive),0 (inactive),0 (inactive),0.135 (inactive),0.111 (inactive),< 0 (inactive)
CC(C)(C)n1nc(-c2ccccc2)c2c(N)ncnc21,106%,1 (inactive),0 (inactive),0 (inactive),0.182 (inactive),0.2 (inactive),0.127 (inactive)
